The source made the active and inactive calls. No rule for the calls is given here.

The term AC50 denotes the concentration at which the activity in the assay is half-maximal.

The conditions of one test: Ebola virus entry assay, blue channel fluorescence.
`Nc1c2c(nc3ccccc13)CCCC2`: the AC50 is 31.6 µM (active).

`CN(C)C(=S)SC(=S)N(C)C`: the AC50 is 5.62 µM (active). Turning to `Cc1cccc(CN2CCN(C(c3ccccc3)c3ccc(Cl)cc3)CC2)c1` (stereo not given), the AC50 is 22.4 µM (active). As for `CCCCN(CCCC)CC(O)c1cc(Cl)cc2c1-c1ccc(Cl)cc1/C2=C/c1ccc(Cl)cc1` (stereo not given), the AC50 is 39.8 µM (active). Turning to `CCCCCCCCOc1ccccc1C(=O)Nc1ccc(C(=O)OCC[N+](C)(CC)CC)cc1`, the AC50 is 10 µM (active). Turning to `Cc1c(C(=O)NN2CCCCC2)nn(-c2ccc(Cl)cc2Cl)c1-c1ccc(Cl)cc1`, the AC50 was 14.1 µM (active). For the molecule `OC(CCN1CCCCC1)(c1ccccc1)c1ccccc1`, the AC50 is 31.6 µM (active). On to `CN(C)CCOC1=Cc2ccccc2Sc2ccc(Cl)cc21`, for which the AC50 was 15.8 µM (active).

On to `CCN(CC)CCOc1ccc(C(O)(Cc2ccc(Cl)cc2)c2ccc(C)cc2)cc1` (stereo not given), for which the AC50 was 2.51 µM (active).

Take `CCCCCN=C(N)N/N=C/c1c[nH]c2ccc(OC)cc12`: the AC50 is 3.98 µM (active). Regarding `C[C@@H](CN(C)C)CN1c2ccccc2Sc2ccccc21`, the AC50 was 8.91 µM (active). The same measure, in the same setting: then `CCCCc1ccc2nc(NC(=O)OC)[nH]c2c1`, with 15.8 µM (active); and `c1ccc2c(c1)CCc1ccccc1N2`, with 17.8 µM (active). Consider `COc1ccc(CCN(C)CCCC(C#N)(c2cc(OC)c(OC)c(OC)c2)C(C)C)cc1OC` (stereo not given), for which the concentration at half-maximal activity (AC50) was 15.8 µM (active). As to `CC(CC1c2ccccc2CCc2ccccc21)CN(C)C` (stereo not given), the AC50 is 6.31 µM (active). Consider `CN(C)CCN(Cc1ccc(Cl)cc1)c1ccccn1`, for which the AC50 is 17.8 µM (active). The same measure, in the same setting: then `CCN(CC)CCOc1ccccc1C(=O)CCc1ccccc1`, with 15.8 µM (active). On to `CN(C)CCOC(c1ccccc1)c1ccc(Br)cc1` (stereo not given), for which the AC50 is 11.2 µM (active).

With `O=C1NCN(c2ccccc2)C12CCN(CCCC(c1ccc(F)cc1)c1ccc(F)cc1)CC2`, the AC50 was 1.41 µM (active).

Consider `OC(CCCN1CCCCC1)(c1ccccc1)c1ccccc1`, for which the half-maximal activity concentration (AC50) is 10 µM (active).

For the molecule `CN1CCCN(C(c2ccccc2)c2ccc(Cl)cc2)CC1` (stereo not given), the AC50 was 3.16 µM (active). Turning to `Cc1cc(C(C)(C)C)cc(C)c1CC1=NCCN1`, the AC50 was 14.1 µM (active). As to `O=C(Nc1ccccc1)OCC(CN1CCCCC1)OC(=O)Nc1ccccc1` (stereo not given), the AC50 was 10 µM (active).

For another test the following is noted: Ebola virus entry assay, ratio channel.
For the molecule `CCCCOc1ccc(C(=O)CCN2CCCCC2)cc1`, the AC50 was 31.6 µM (active). With `OCCN1CCN(CCCN2c3ccccc3C=Cc3ccccc32)CC1`, the AC50 was 14.1 µM (active).

As for `COc1cc2c(cc1OC)-c1cc(=Nc3c(C)cc(C)cc3C)n(C)c(=O)n1CC2`, the AC50 is 15.8 µM (active). On the same count and under the same terms, in the case of `CN1CCC(=C2c3ccccc3CCc3cccnc32)CC1` it was 31.6 µM (active). In the case of `COC(=O)[C@H]1[C@H]2C[C@@H]3c4[nH]c5cc(OC)ccc5c4CCN3C[C@H]2C[C@@H](OC(=O)COc2ccc(OC)cc2)[C@@H]1OC`, the AC50 was 25.1 µM (active). As for `N/C(=N\N=C\c1ccc(Cl)cc1)N/N=C/c1ccc(Cl)cc1`, the result was inactive. `O=C(c1ccc(F)cc1)C1CCN(CCn2c(=S)[nH]c3ccccc3c2=O)CC1`: the AC50 is 17.8 µM (active). For `Cc1nc2sccn2c(=O)c1CCN1CCC(=C(c2ccc(F)cc2)c2ccc(F)cc2)CC1`, the AC50 is 15.8 µM (active).

As to `Cc1cc(C(C)(C)C)c(O)c(C)c1CC1=NCCN1`, the result was inactive. As for `CN1CCC(=C2c3ccccc3CC(=O)c3sccc32)CC1`, the half-maximal activity concentration (AC50) is 28.2 µM (active).

`CCOC(=O)N1CCC(Nc2ccc(Cl)cc2N)CC1`: the outcome was inactive. For `Clc1ccc(Cn2c(CN3CCCC3)nc3ccccc32)cc1`, the AC50 is 22.4 µM (active). As for `O=C(O)c1cn(-c2ccc(F)cc2)c2cc(N3CCNCC3)c(F)cc2c1=O`, the result was inactive.

Consider `Cc1ccc2c(Br)cc(Br)c(O)c2n1`, for which the AC50 is 39.8 µM (active). In the case of `CC1=C(C)C(=O)C(C(CCCCCC(=O)O)c2ccccc2)=C(C)C1=O` (stereo not given), the outcome was inactive.

For the molecule `C[C@@H](C1=C(CCN(C)C)Cc2ccccc21)c1ccccn1`, the AC50 is 10 µM (active). For `Nc1c2c(nc3ccccc13)CCCC2`, the AC50 is 31.6 µM (active). `CN(C)C(=S)SC(=S)N(C)C`: the AC50 is 5.01 µM (active). As to `Cc1cccc(CN2CCN(C(c3ccccc3)c3ccc(Cl)cc3)CC2)c1` (stereo not given), the half-maximal activity concentration (AC50) was 22.4 µM (active).

For `CCCCN(CCCC)CC(O)c1cc(Cl)cc2c1-c1ccc(Cl)cc1/C2=C/c1ccc(Cl)cc1` (stereo not given), the AC50 is 39.8 µM (active). With `CCCCCCCCOc1ccccc1C(=O)Nc1ccc(C(=O)OCC[N+](C)(CC)CC)cc1`, the concentration at half-maximal activity (AC50) was 2.51 µM (active). Turning to `Cc1c(C(=O)NN2CCCCC2)nn(-c2ccc(Cl)cc2Cl)c1-c1ccc(Cl)cc1`, the AC50 is 11.2 µM (active).

Values taken from PubChem BioAssay (NCATS).
